Source: the supplement of paper PMC10849652
About 8,800 targets were measured; listed, in parts, are those with a hit and a random draw of the rest. About 0.5% of all pairs of compound and target were hits.

Tests used:
Assay in all cases: log2 fold change, soluble protein after heating vs DMSO (PISA); higher = thermal stabilisation; K562 lysate, 10 uM; active = over 0.2 and 3.5 SD of the protein, either way, in both replicates (recomputed)
erlotinib = compound: C#Cc1cccc(Nc2ncnc3cc(OCCOC)c(OCCOC)cc23)c1 [erlotinib]
Outline: (§1)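 Log-two fold change in thermal stability relative to solvent controls is reported from duplicates. For each sample, crude K562 extract from dounce-homogenised pellets in PBS pH 7.4 with 1 mM MgCl2, at 1 mg/mL protein, was treated with 10 μM compound for 30 min. Aliquots heated for 3 min across 48°C-58°C were pooled, brought to 0.5% NP-40 at 4°C and cleared at 21,000xg for 90 min. The supernatant was quantified by TMTpro 16plex LC-MS/MS with channel sums equalised.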

[1] = compound: C/C(=N\NC(=O)C1=CC(=CC=C1)S(=O)(=O)N2CCOCC2)/C3=C(C=CC(=C3)Cl)O
Outline: as §1

[2] = compound: C1=CC(=CC=C1C2=NC3=C(N2)C=C(C=C3)C(=O)N)OC4=CC=C(C=C4)Cl
Outline: as §1

[3] = compound: C1=CC2=C(C=CC(=C2)/C=C\3/C(=O)NC(=NCC4=CC=CS4)S3)N=C1
Outline: as §1

[4] = compound: C1=CC2=NC=CN=C2C=C1/C=C/3\C(=O)NC(=O)S3
Outline: as §1

[5] = compound: C1=CC=C(C=C1)C2=NC(=C(N2)C3=CC=NC=C3)C4=CC(=C(C=C4)Cl)O
Outline: as §1

[6] = compound: C1=CC=C2C(=C1)C3=NNC4=CC=CC(=C43)C2=O
Outline: as §1

[7] = compound: C1CCN(C1)C(=O)NC2=CC=CC(=C2)NC3=NC=C(C(=N3)NCCC4=CN=CN4)Br
Outline: as §1

[8] = compound: C1CN(CCC1(CC2=CC=C(C=C2)Cl)N)C3=NC=NC4=C3C=CN4
Outline: as §1

IRAK-1-4 Inhibitor I = compound: C1COCCN1CCN2C3=CC=CC=C3N=C2NC(=O)C4=CC(=CC=C4)[N+](=O)[O-] [IRAK-1-4 Inhibitor I]
Outline: as §1

Chain of UniProt Q9NXV6 (Q9NXV6 whole entry, looked up): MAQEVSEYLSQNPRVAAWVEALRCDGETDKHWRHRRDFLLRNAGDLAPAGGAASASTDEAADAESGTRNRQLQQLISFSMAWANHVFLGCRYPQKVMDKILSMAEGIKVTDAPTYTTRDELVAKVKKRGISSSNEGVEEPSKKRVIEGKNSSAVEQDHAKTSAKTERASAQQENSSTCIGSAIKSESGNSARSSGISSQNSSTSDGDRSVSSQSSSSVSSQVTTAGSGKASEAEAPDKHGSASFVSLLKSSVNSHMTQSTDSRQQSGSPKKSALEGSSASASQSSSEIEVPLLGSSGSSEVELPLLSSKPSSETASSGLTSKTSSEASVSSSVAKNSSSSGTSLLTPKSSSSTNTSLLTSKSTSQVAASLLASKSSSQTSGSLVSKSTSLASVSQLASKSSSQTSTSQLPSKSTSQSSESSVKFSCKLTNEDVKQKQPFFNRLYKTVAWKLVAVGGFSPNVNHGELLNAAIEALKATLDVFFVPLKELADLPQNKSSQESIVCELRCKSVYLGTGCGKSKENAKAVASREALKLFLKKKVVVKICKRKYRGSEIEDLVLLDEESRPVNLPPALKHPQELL
Chain of UniProt Q53HL2 (Q53HL2 whole entry, looked up): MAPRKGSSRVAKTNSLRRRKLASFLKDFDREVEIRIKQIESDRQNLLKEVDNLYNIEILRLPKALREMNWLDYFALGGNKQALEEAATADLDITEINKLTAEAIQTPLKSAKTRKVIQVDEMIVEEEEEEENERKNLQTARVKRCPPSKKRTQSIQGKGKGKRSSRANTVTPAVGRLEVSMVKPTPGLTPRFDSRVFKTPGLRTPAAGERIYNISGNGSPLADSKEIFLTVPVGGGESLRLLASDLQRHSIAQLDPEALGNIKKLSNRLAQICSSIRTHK
Chain of UniProt O95429 (O95429 whole entry, looked up): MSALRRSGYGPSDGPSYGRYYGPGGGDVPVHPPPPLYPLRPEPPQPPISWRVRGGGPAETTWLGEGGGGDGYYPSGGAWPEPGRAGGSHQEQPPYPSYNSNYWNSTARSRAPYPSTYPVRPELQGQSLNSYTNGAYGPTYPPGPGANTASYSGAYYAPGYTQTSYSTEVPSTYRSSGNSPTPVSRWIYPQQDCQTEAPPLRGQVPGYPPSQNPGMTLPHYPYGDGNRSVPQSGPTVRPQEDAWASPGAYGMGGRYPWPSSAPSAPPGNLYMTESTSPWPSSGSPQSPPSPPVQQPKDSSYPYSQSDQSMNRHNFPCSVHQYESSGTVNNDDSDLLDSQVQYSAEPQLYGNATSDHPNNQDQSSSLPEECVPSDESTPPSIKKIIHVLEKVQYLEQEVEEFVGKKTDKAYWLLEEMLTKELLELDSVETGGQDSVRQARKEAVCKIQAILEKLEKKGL
Chain of UniProt P49336 (P49336 whole entry, looked up): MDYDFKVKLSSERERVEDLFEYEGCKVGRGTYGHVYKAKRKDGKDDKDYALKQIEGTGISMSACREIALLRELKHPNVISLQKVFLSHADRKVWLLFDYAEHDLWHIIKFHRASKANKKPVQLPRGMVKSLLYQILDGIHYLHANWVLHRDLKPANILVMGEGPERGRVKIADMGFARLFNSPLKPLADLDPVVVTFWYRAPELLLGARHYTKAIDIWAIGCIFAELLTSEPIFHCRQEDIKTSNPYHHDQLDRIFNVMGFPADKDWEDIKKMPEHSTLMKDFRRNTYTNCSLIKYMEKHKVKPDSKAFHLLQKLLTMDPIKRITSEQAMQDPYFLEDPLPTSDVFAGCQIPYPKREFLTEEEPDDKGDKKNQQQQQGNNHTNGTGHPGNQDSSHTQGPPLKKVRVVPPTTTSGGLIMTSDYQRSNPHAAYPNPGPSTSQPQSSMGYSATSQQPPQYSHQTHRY
Chain of UniProt P98196 (P98196 whole entry, looked up): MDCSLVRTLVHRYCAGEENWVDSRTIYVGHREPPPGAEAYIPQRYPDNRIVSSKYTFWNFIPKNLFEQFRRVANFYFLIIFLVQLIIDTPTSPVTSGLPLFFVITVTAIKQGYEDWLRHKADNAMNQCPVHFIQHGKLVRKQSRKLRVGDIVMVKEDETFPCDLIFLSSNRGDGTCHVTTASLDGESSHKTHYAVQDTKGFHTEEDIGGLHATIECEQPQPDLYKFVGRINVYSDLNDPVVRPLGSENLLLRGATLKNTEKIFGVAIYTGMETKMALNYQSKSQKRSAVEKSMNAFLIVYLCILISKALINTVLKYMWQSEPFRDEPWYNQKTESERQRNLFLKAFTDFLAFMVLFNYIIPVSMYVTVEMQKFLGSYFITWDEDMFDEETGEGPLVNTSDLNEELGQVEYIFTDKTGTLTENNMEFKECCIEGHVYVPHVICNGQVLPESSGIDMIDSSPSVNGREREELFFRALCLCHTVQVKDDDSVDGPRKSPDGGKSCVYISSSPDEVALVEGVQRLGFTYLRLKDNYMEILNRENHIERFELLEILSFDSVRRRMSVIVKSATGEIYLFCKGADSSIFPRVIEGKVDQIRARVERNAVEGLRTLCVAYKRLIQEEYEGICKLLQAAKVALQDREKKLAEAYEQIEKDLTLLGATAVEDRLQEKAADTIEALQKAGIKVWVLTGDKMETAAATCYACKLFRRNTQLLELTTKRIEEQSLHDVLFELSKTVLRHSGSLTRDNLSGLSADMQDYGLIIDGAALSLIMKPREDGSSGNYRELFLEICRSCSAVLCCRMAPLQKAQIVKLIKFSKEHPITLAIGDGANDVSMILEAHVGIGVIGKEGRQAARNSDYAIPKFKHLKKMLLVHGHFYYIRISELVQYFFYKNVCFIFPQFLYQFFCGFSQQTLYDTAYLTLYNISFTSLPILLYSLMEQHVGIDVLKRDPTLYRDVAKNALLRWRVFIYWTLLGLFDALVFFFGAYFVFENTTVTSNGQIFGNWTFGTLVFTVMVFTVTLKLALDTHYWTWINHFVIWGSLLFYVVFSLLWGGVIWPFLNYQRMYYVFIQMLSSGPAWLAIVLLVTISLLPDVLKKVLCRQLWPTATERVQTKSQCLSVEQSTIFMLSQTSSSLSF
Chain of UniProt Q13554 (Q13554 whole entry, looked up): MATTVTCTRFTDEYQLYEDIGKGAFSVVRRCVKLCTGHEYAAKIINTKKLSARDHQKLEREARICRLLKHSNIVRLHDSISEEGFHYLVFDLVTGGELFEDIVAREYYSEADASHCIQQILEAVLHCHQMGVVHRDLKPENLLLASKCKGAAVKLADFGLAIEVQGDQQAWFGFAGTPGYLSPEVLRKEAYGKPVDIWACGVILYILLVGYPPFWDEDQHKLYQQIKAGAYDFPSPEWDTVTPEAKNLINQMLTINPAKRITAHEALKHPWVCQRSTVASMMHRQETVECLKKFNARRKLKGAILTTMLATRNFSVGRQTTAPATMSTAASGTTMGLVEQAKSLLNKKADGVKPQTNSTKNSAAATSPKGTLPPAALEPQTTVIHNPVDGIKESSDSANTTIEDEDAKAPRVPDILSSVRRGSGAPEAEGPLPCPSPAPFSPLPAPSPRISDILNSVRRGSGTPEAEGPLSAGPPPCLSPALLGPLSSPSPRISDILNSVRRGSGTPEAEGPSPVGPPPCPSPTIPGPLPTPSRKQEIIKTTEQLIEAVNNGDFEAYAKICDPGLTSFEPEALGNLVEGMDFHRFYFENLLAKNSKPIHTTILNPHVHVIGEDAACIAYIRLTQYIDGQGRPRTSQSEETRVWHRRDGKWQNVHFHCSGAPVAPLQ
Chain of UniProt Q9BYV8 (Q9BYV8 whole entry, looked up): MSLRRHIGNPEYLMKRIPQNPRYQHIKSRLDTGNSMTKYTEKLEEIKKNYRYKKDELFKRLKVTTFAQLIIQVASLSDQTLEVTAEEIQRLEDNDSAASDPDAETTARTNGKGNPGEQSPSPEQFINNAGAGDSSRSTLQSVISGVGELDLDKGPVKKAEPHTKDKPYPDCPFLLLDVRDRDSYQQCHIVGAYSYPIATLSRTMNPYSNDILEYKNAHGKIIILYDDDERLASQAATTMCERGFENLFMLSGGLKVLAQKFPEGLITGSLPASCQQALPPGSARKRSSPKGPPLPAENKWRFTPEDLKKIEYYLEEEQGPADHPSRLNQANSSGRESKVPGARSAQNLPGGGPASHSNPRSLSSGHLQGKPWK
Chain of UniProt Q9Y6K0 (Q9Y6K0 whole entry, looked up): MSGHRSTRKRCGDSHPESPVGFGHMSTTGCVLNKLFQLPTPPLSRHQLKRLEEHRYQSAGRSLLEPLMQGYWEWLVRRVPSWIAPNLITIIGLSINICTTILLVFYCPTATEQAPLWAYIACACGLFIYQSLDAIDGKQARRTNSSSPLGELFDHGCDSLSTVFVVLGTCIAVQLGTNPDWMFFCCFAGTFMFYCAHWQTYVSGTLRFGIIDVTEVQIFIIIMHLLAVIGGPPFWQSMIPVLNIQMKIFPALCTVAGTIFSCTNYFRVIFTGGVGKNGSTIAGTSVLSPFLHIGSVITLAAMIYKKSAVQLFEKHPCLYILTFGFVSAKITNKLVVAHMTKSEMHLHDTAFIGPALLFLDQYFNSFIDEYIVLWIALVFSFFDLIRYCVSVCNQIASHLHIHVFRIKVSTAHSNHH
Chain of UniProt Q00535 (Q00535 whole entry, looked up): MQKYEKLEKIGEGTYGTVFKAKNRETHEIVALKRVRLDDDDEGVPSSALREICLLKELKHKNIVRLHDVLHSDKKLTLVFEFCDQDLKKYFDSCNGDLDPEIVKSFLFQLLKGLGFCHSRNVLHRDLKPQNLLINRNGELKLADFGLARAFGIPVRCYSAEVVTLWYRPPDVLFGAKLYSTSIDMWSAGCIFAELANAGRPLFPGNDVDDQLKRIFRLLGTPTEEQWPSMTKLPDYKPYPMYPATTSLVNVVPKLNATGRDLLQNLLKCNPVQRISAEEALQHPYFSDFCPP
Chain of UniProt Q86WR0 (Q86WR0 whole entry, looked up): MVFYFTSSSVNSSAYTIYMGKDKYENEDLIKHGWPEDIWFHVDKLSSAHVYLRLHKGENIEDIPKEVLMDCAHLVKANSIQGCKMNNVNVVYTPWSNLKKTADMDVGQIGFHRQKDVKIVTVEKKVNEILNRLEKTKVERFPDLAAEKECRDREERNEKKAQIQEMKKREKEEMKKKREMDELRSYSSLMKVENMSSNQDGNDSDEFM
Chain of UniProt A8MTT3 (A8MTT3 whole entry, looked up): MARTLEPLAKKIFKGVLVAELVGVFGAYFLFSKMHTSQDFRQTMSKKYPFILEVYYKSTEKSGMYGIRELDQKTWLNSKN

Target | log2 fold change (erlotinib) | log2 fold change [1] | log2 fold change [2] | log2 fold change [3] | log2 fold change [4] | log2 fold change [5] | log2 fold change [6] | log2 fold change [7] | log2 fold change [8] | log2 fold change (IRAK-1-4 Inhibitor I)
C18orf25 (UniProt Q96B23) | -0.025 (inactive) | -0.315 (inactive) | -0.086 (inactive) | 0.015 (inactive) | 0.001 (inactive) | 0.003 (inactive) | 0.004 (inactive) | 0.005 (inactive) | 0.029 (inactive) | 0.114 (inactive)
C15orf41 (UniProt Q9Y2V0) | 0.008 (inactive) | 0.073 (inactive) | 0.032 (inactive) | 0.112 (inactive) | -0.097 (inactive) | 0.014 (inactive) | -0.04 (inactive) | -0.028 (inactive) | -0.076 (inactive) | -0.012 (inactive)
ATP11A (UniProt P98196) | -0.003 (inactive) | -0.067 (inactive) | -0.033 (inactive) | -0.011 (inactive) | -0.022 (inactive) | 0.016 (inactive) | 0.102 (inactive) | -0.005 (inactive) | -0.015 (inactive) | 0.087 (inactive)
CEP41 (UniProt Q9BYV8) | -0.068 (inactive) | -0.125 (inactive) | 0.006 (inactive) | -0.007 (inactive) | 0.016 (inactive) |  | 0.019 (inactive) | -0.035 (inactive) | 0.03 (inactive) | 
CDKN2AIP (UniProt Q9NXV6) | -0.047 (inactive) | 0.067 (inactive) | 0.072 (inactive) | -0.01 (inactive) | -0.074 (inactive) | -0.006 (inactive) | -0.079 (inactive) | -0.038 (inactive) | 0 (inactive) | 0.048 (inactive)
CCDC47 (UniProt Q96A33) | 0.02 (inactive) | 0.003 (inactive) | -0.071 (inactive) | 0.009 (inactive) | 0.022 (inactive) | -0.03 (inactive) | -0.093 (inactive) | -0.007 (inactive) | 0.024 (inactive) | 0.003 (inactive)
BCKDHB (UniProt P21953) | 0.013 (inactive) | -0.034 (inactive) | 0.033 (inactive) | -0.089 (inactive) | 0.049 (inactive) | -0.098 (inactive) | -0.117 (inactive) | 0.065 (inactive) | -0.012 (inactive) | 0.134 (inactive)
CDCA8 (UniProt Q53HL2) | 0.112 (inactive) | 0.054 (inactive) | 0.009 (inactive) | -0.071 (inactive) | -0.12 (inactive) |  | -0.246 (inactive) | -0.01 (inactive) | -0.054 (inactive) | 
CCDC25 (UniProt Q86WR0) | -0.012 (inactive) | 0.031 (inactive) | 0.031 (inactive) | 0.012 (inactive) | 0.019 (inactive) | 0.015 (inactive) | 0.007 (inactive) | -0.006 (inactive) | 0 (inactive) | -0.024 (inactive)
BAG4 (UniProt O95429) | -0.036 (inactive) | 0.046 (inactive) | 0.075 (inactive) | -0.017 (inactive) | 0.004 (inactive) | -0.038 (inactive) | 0.021 (inactive) | 0.047 (inactive) | 0.017 (inactive) | 0 (inactive)
CEPT1 (UniProt Q9Y6K0) | 0.025 (inactive) | -0.005 (inactive) | -0.216 (active) | 0.035 (inactive) | 0.032 (inactive) | -0.023 (inactive) | -0.015 (inactive) | 0 (inactive) | 0.081 (inactive) | 0.072 (inactive)
CAMK2B (UniProt Q13554) | 0.037 (inactive) | 0.086 (inactive) | -0.067 (inactive) | -0.039 (inactive) | -0.068 (inactive) | -0.069 (inactive) |  | 0.011 (inactive) | -0.034 (inactive) | 0.087 (inactive)
CANX isoform 2 (UniProt P27824) | 0.007 (inactive) | -0.027 (inactive) | 0.048 (inactive) | 0.004 (inactive) | 0 (inactive) | -0.007 (inactive) | -0.042 (inactive) | 0 (inactive) | 0.013 (inactive) | 0.003 (inactive)
BCR (UniProt P11274) | -0.006 (inactive) | 0.037 (inactive) | 0.047 (inactive) | 0.012 (inactive) | -0.01 (inactive) | 0.004 (inactive) | -0.052 (inactive) | -0.025 (inactive) | -0.011 (inactive) | -0.041 (inactive)
CCPG1 isoform 5 (UniProt Q9ULG6) | -0.014 (inactive) | 0.08 (inactive) | 0.082 (inactive) | 0.017 (inactive) | 0.024 (inactive) | 0.067 (inactive) | -0.119 (inactive) | 0.019 (inactive) | 0.053 (inactive) | -0.03 (inactive)
CEBPZOS (UniProt A8MTT3) | -0.038 (inactive) | 0.013 (inactive) | 0.004 (inactive) | 0.003 (inactive) |  | -0.014 (inactive) | 0.006 (inactive) | -0.011 (inactive) | 0.005 (inactive) | -0.015 (inactive)
BCL2L12 (UniProt Q9HB09) | 0.055 (inactive) | -0.067 (inactive) | -0.01 (inactive) | -0.056 (inactive) | 0.119 (inactive) | -0.111 (inactive) | 0.144 (inactive) | 0.162 (inactive) | 0.015 (inactive) | 0.002 (inactive)
BRD3 (UniProt Q15059) | -0.005 (inactive) | 0.084 (inactive) | -0.065 (inactive) | 0.004 (inactive) | -0.033 (inactive) |  | -0.013 (inactive) | -0.001 (inactive) | 0.036 (inactive) | 
BCKDK (UniProt O14874) | -0.041 (inactive) | -0.168 (inactive) | -0.007 (inactive) | 0.062 (inactive) | -0.007 (inactive) | -0.053 (inactive) | 0.01 (inactive) | -0.041 (inactive) | 0.045 (inactive) | -0.097 (inactive)
BORCS5 (UniProt Q969J3) | -0.014 (inactive) | -0.027 (inactive) | 0.016 (inactive) | 0.015 (inactive) | -0.036 (inactive) | -0.017 (inactive) | -0.012 (inactive) | 0.029 (inactive) | 0.128 (inactive) | 0.004 (inactive)
BRAF (UniProt P15056) | -0.05 (inactive) | -0.101 (inactive) | -0.04 (inactive) | 0.013 (inactive) | -0.008 (inactive) |  | 0 (inactive) | -0.007 (inactive) | 0.027 (inactive) | -0.005 (inactive)
ATP13A1 (UniProt Q9HD20) | 0.02 (inactive) | -0.09 (inactive) | -0.153 (inactive) | 0.024 (inactive) | -0.026 (inactive) | 0.02 (inactive) | -0.054 (inactive) | -0.04 (inactive) | 0.033 (inactive) | 0.015 (inactive)
CDK5 (UniProt Q00535) | -0.018 (inactive) | -0.065 (inactive) | 0.126 (inactive) | -0.041 (inactive) | -0.023 (inactive) | 0.01 (inactive) |  | 0.367 (inactive) | 0.004 (inactive) | 0.033 (inactive)
C1orf131 isoform 5 (UniProt Q8NDD1) | -0.006 (inactive) | -0.094 (inactive) | 0.051 (inactive) | -0.058 (inactive) |  | -0.013 (inactive) | -0.001 (inactive) | -0.062 (inactive) | -0.011 (inactive) | 0.067 (inactive)
CBX1 (UniProt P83916) | -0.012 (inactive) | -0.158 (inactive) | -0.012 (inactive) | -0.006 (inactive) | 0.03 (inactive) | -0.017 (inactive) | 0.017 (inactive) | 0.008 (inactive) | 0.03 (inactive) | 0.029 (inactive)
CDC40 (UniProt O60508) | -0.036 (inactive) | -0.004 (inactive) | -0.009 (inactive) | -0.037 (inactive) | 0.015 (inactive) | -0.072 (inactive) | -0.059 (inactive) | -0.023 (inactive) | -0.035 (inactive) | 0.117 (inactive)
C3orf33 (UniProt Q6P1S2) | 0.195 (inactive) | -0.205 (inactive) | 0.209 (inactive) | -0.124 (inactive) | 0.068 (inactive) | 0.032 (inactive) | 0.123 (inactive) |  |  | -0.281 (inactive)
ATG10 (UniProt Q9H0Y0) | 0.062 (inactive) | 0.043 (inactive) | -0.011 (inactive) | -0.012 (inactive) | -0.01 (inactive) | 0.035 (inactive) | 0.086 (inactive) | -0.004 (inactive) | -0.004 (inactive) | 0.022 (inactive)
CDK8 (UniProt P49336) | -0.012 (inactive) | -0.059 (inactive) | 0.028 (inactive) | -0.128 (inactive) | 0.068 (inactive) | 0.004 (inactive) | 0.128 (inactive) |  |  | 0.029 (inactive)
